The nature of assay [1]: NCI Yeast Anticancer Drug Screen. Data for the rad50 strain (AID 155).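 Also: 0% = growth of vehicle-only cultures of the same strain.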 The settings on record: S. cerevisiae rad50 strain growth inhibition, stronger effect = higher value. In short, it runs like this:
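DNA repair mutant yeast, compound exposure, growth read-out; inhibition is taken relative to vehicle.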

Assay [2] in a line: NCI Yeast Anticancer Drug Screen. Data for the mec2-1 strain (AID 157). The settings on record: S. cerevisiae mec2-1 strain, stronger effect = higher value. In short, it runs like this: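 Vehicle-treated cultures served as reference for growth inhibition of compound-exposed mec2-1 yeast.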
Assay [3] is described as follows: NCI Yeast Anticancer Drug Screen. Data for the sgs1 mgt1 strain (AID 161).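 Also: 0% = growth of cultures given vehicle only.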 The note with it: S. cerevisiae sgs1 mgt1 strain, stronger effect = higher value. In short, it runs like this: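 Read-out: growth inhibition vs vehicle controls. Cells: mutant yeast strain deficient in DNA damage repair.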
The nature of assay [4]: NCI Yeast Anticancer Drug Screen. Data for the cln2 rad14 strain (AID 165).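 Also: 0% = growth equal to vehicle treated cultures.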 The note with it: S. cerevisiae cln2 rad14 strain, stronger effect = higher value. In short, it runs like this: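 Each compound was tested on cln2 rad14 yeast. Inhibition of growth was calculated against vehicle-exposed controls.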
The nature of assay [5]: NCI Yeast Anticancer Drug Screen. Data for the bub3 strain (AID 167). The note with it: S. cerevisiae bub3 mutant strain, stronger effect = higher value. In short, it runs like this: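 In this screen, a yeast mutant lacking normal mitotic checkpoint function is challenged with compound. Relative growth versus vehicle gives the inhibition value.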
Assay [6] in a line: NCI Yeast Anticancer Drug Screen. Data for the mlh1 rad18 strain (AID 175). The note with it: S. cerevisiae mlh1 rad18 strain growth inhibition, stronger effect = higher value. In short, it runs like this: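 Vehicle-treated cultures served as the reference for growth inhibition in a yeast strain carrying DNA damage repair alterations exposed to each compound.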
Setting [7] is: at 5.0 µM (retest, dose inferred, filed as 0.5).
[8] abbreviates: at 50.0 µM (retest, dose inferred, filed as 5.0).

The structures appear in SMILES notation. Compounds without any hit were thinned out: in the full panel of roughly 79,000, 15% have a hit. Values without a mark were called inactive. The source made the active and inactive calls. Rule as the data show it: active = growth inhibition above about 70%; inactive = the rest.

With `Cc1cc(C)c(Cc2ccccc2O)cc1Cc1ccccc1O`, the growth inhibition in assay [1] (setting [7]) is 33%; in assay [1] (setting [8]), 47%; in assay [1] (at 50.0 µM) it was 90.5% (active); in assay [2] (setting [7]), 35%; in assay [2] (setting [8]) it was 46%; in assay [2] (at 50.0 µM) it was 91.7% (active). The growth inhibition is 80% (active) in assay [3] (setting [7]); 97% (active) in assay [3] (setting [8]); 92.5% (active) in assay [3] (at 50.0 µM); 65% in assay [4] (setting [7]); 99% (active) in assay [4] (setting [8]); 90.7% (active) in assay [4] (at 50.0 µM). Further, the growth inhibition in assay [5] (setting [7]) was 87% (active); in assay [5] (setting [8]), 98% (active); in assay [5] (at 50.0 µM) it was 90.1% (active); in assay [6] (setting [7]), 34%; in assay [6] (setting [8]), 38%; in assay [6] (at 50.0 µM), 89.7% (active).
In the case of `Cc1cc(NCCO)nc2c1ccc1ccccc12`, the growth inhibition in assay [1] (setting [7]) was 5%; in assay [1] (setting [8]) it was 9%; in assay [1] (at 50.0 µM) it was 53.9%; in assay [2] (setting [7]), 3%; in assay [2] (setting [8]) it was -2%; in assay [2] (at 50.0 µM), 35.6%. The growth inhibition in assay [3] (setting [7]) is 3%; in assay [3] (setting [8]), 16%; in assay [3] (at 50.0 µM), 46%; in assay [4] (setting [7]), -2%; in assay [4] (setting [8]) it was 23%; in assay [4] (at 50.0 µM) it was 16.6%. The growth inhibition in assay [5] (setting [7]) was -3%; in assay [5] (setting [8]), 16%; in assay [5] (at 50.0 µM), 19%; in assay [6] (setting [7]) it was 2%; in assay [6] (setting [8]), 28%; in assay [6] (at 50.0 µM), 61.2%.
Regarding `CCOC(=O)C1CCN(Cc2ccccc2)CC1=O` (configuration not stated), the growth inhibition is 61% in assay [1] (setting [7]); 89% (active) in assay [1] (setting [8]); 90% (active) in assay [1] (at 50.0 µM); 61% in assay [2] (setting [7]); 92% (active) in assay [2] (setting [8]); 91.3% (active) in assay [2] (at 50.0 µM). Also, the growth inhibition in assay [3] (setting [7]) was 68%; in assay [3] (setting [8]) it was 99% (active); in assay [3] (at 50.0 µM) it was 92.4% (active); in assay [4] (setting [7]) it was 49%; in assay [4] (setting [8]), 100% (active); in assay [4] (at 50.0 µM), 90.2% (active). Moreover, the growth inhibition in assay [5] (setting [7]) was 81% (active); in assay [5] (setting [8]) it was 98% (active); in assay [5] (at 50.0 µM), 90.7% (active); in assay [6] (setting [7]) it was 49%; in assay [6] (setting [8]), 87% (active); in assay [6] (at 50.0 µM), 90.8% (active).
Regarding `CN(Cc1cnc2nc(N)nc(N)c2n1)c1ccc(C(=O)NC(CCC(=O)O)C(=O)O)cc1C(F)(F)F` (configuration not stated), the growth inhibition in assay [1] (setting [7]) is -2%; in assay [1] (setting [8]), 76% (active); in assay [1] (at 50.0 µM) it was 72.7% (active); in assay [2] (setting [7]), 61%; in assay [2] (setting [8]), 98% (active); in assay [2] (at 50.0 µM), 50%. Besides, the growth inhibition in assay [3] (setting [7]) is -12%; in assay [3] (setting [8]), 62%; in assay [3] (at 50.0 µM) it was 67.5%; in assay [4] (setting [7]) it was -16%; in assay [4] (setting [8]), 5%; in assay [4] (at 50.0 µM), 29%. The growth inhibition is -19% in assay [5] (setting [7]); 65% in assay [5] (setting [8]); 75.5% (active) in assay [5] (at 50.0 µM); 0% in assay [6] (setting [7]); 86% (active) in assay [6] (setting [8]); 56.9% in assay [6] (at 50.0 µM).
In the case of `CCN(CC)C(=O)N1CCN(c2cccc(Cl)c2)CC1`, the growth inhibition in assay [1] (setting [7]) was 4%; in assay [1] (setting [8]) it was 58%; in assay [1] (at 50.0 µM), 74% (active); in assay [2] (setting [7]), 0%; in assay [2] (setting [8]), 84% (active); in assay [2] (at 50.0 µM) it was 91.2% (active). Also, the growth inhibition is 5% in assay [3] (setting [7]); 85% (active) in assay [3] (setting [8]); 90.2% (active) in assay [3] (at 50.0 µM); 1% in assay [4] (setting [7]); 50% in assay [4] (setting [8]); 93% (active) in assay [4] (at 50.0 µM). Also, the growth inhibition is 4% in assay [5] (setting [7]); 73% (active) in assay [5] (setting [8]); 85.7% (active) in assay [5] (at 50.0 µM); 2% in assay [6] (setting [7]); 76% (active) in assay [6] (setting [8]); 90.6% (active) in assay [6] (at 50.0 µM).
`COc1ccc2nc3cc(Cl)ccc3c(NCCCCCCNc3c4ccc(Cl)cc4nc4ccc(OC)nc34)c2n1`: the growth inhibition in assay [1] (setting [7]) was 5%; in assay [1] (setting [8]), 87% (active); in assay [1] (at 50.0 µM), 96.9% (active); in assay [2] (setting [7]), 6%; in assay [2] (setting [8]), 74% (active); in assay [2] (at 50.0 µM), 98.2% (active). Moreover, the growth inhibition in assay [3] (setting [7]) was 5%; in assay [3] (setting [8]), 82% (active); in assay [3] (at 50.0 µM), 98.2% (active); in assay [4] (setting [7]), 4%; in assay [4] (setting [8]), 80% (active); in assay [4] (at 50.0 µM) it was 91.5% (active). Besides, the growth inhibition in assay [5] (setting [7]) was 3%; in assay [5] (setting [8]), 92% (active); in assay [5] (at 50.0 µM) it was 96.8% (active); in assay [6] (setting [7]), 2%; in assay [6] (setting [8]), 82% (active); in assay [6] (at 50.0 µM), 96.5% (active).
On to `Cc1ccc(O)c(C(C)(C)c2ccccc2)c1`, for which the growth inhibition in assay [1] (setting [7]) is -8%; in assay [1] (setting [8]) it was 77% (active); in assay [1] (at 50.0 µM) it was 99.5% (active); in assay [2] (setting [7]) it was -5%; in assay [2] (setting [8]), 94% (active); in assay [2] (at 50.0 µM), 99.8% (active). For the same compound, the growth inhibition is -9% in assay [3] (setting [7]); 43% in assay [3] (setting [8]); 99.7% (active) in assay [3] (at 50.0 µM); -6% in assay [4] (setting [7]); 90% (active) in assay [4] (setting [8]); 98.7% (active) in assay [4] (at 50.0 µM). For the same compound, the growth inhibition is -49% in assay [5] (setting [7]); 95% (active) in assay [5] (setting [8]); 99.5% (active) in assay [5] (at 50.0 µM); -10% in assay [6] (setting [7]); 94% (active) in assay [6] (setting [8]); 99.3% (active) in assay [6] (at 50.0 µM).
Consider `C/C(=N/NC(=S)N(C)C)c1ccccc1O`, for which the growth inhibition in assay [1] (setting [7]) was 2%; in assay [1] (setting [8]), 13%; in assay [1] (at 50.0 µM) it was -28.2%; in assay [2] (setting [7]), -34%; in assay [2] (setting [8]), 9%; in assay [2] (at 50.0 µM), 86.3% (active). Besides, the growth inhibition is -43% in assay [3] (setting [7]); 16% in assay [3] (setting [8]); 52% in assay [3] (at 50.0 µM); 18% in assay [4] (setting [7]); 3% in assay [4] (setting [8]); 77.9% (active) in assay [4] (at 50.0 µM). The growth inhibition in assay [5] (setting [7]) was -29%; in assay [5] (setting [8]) it was 21%; in assay [5] (at 50.0 µM) it was 36.8%; in assay [6] (setting [7]) it was -17%; in assay [6] (setting [8]) it was 28%; in assay [6] (at 50.0 µM) it was 16.7%.
Take `COC(=O)Nc1nc2ccc(CCC(=O)c3c(C)oc(C)c3-c3ccc(NC(C)=O)cc3)cc2[nH]1`: the growth inhibition in assay [1] (setting [7]) was 4%; in assay [1] (setting [8]), 79% (active); in assay [1] (at 50.0 µM), 58.1%; in assay [2] (setting [7]), 4%; in assay [2] (setting [8]) it was 55%; in assay [2] (at 50.0 µM), 37.3%. Further, the growth inhibition is 5% in assay [3] (setting [7]); 78% (active) in assay [3] (setting [8]); 75.8% (active) in assay [3] (at 50.0 µM); 6% in assay [4] (setting [7]); 67% in assay [4] (setting [8]); 27.4% in assay [4] (at 50.0 µM). Also, the growth inhibition was 5% in assay [5] (setting [7]); 70% (active) in assay [5] (setting [8]); 26.1% in assay [5] (at 50.0 µM); -2% in assay [6] (setting [7]); 69% in assay [6] (setting [8]); 60.7% in assay [6] (at 50.0 µM).

These data come from PubChem BioAssay (NCI).
